An excerpt weighted towards active compounds, which were near 4.8% of everything screened.
hcDAF12 agonist: activates DAF-12 receptor from parasite H. contortus; HEK293 hcDAF-12 lit1-tk-luc reporter, luminescence; 0% DMSO, 100% Δ7-dafachronic acid; activation, % at 6.8 µM; hit rate 1.4% among 370,000; AID 652067;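 active = activation above the mean of all tested compounds plus 3 SD, cut at about 5.5% in these data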;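 note: 100% = response to 3 µM Δ7-dafachronic acid high control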
DAX1 inh-1: inhibitors of DAX1 repression of SF-1 activated StAR promoter. HEK293T StAR-luciferase reporter, SF-1/DAX-1 repression relief. inhibition, % at 6.8 µM. hit rate 1.1% among 370,000. AID 652010;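 active = inhibition above the mean over all tested compounds plus 3 SD, cut at about 3.6% in these data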;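 note: 0% = DAX-1 cells with DMSO and 100% = cells lacking DAX-1 with DMSO; higher inhibition means more luminescence from relief of DAX-1 repression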
DAX1 inh-2: inhibits human nuclear receptor DAX1 | P51843 | HEK293 Gal4-DAX1 luciferase reporter, luminescence | inhibition, % at 6.75 µM | hit rate 0.99% among 340,000 | AID 504766;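 active = inhibition above the mean over all tested compounds plus 3 SD, cut at about 4.2% in these data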;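 note: 0% = DAX1-transfected cells with DMSO and 100% = empty-vector control cells with DMSO; inhibition shows as a rise in luminescence from relieved DAX1 repression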
Target sequence (P51843 207-470 limits assumed): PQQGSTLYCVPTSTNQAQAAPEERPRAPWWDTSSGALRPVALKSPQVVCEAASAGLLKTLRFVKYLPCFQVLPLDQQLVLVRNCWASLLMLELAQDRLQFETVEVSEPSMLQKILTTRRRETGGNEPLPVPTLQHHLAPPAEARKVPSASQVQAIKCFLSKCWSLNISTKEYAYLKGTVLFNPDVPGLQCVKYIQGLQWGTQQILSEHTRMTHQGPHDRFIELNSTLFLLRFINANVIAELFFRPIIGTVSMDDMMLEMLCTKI
SMARCA2 activ: increases SMARCA2 function in MMTV reporter cells. MG213 cells, MMTV-luciferase reporter, dexamethasone, overnight. hit rate 1% among 370,000. activation, % at 9.1 µM; in the data active = activation above about 7.8%;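 note: 0% = vehicle wells and 100% = reference activator wells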
hgDAF12 agonist: hgDAF-12 agonism, primary luciferase screen; HEK293 GAL4-hgDAF12 UAS-luciferase reporter, agonist luminescence; normalized to butyrate control; activation, % at 6.8 µM; hit rate 1.8% among 370,000; AID 687014;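 active = activation above a cutoff set at the mean of all screened compounds plus 3 SD, cut at about 10% in these data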;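 note: 0% = DMSO wells and 100% = sodium butyrate wells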
ssDAF-12 act: activators of S. stercoralis DAF-12 nuclear receptor | hit rate 1% among 370,000 | activation, % at 6.8 µM | HEK293 ssDAF-12/GRIP1 lit1-tk-luc reporter, luminescence; % of 3 µM dafachronic acid response;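 active = activation above the mean over all tested compounds plus 3 SD, cut at about 0.9% in these data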;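 note: 0% = DMSO-only wells and 100% = 3 µM delta7-dafachronic acid wells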
SMARCA2 act conf: SMARCA2 activation, confirmation screen; hit rate 30% among 3,500; activation, % at 9.1 µM; shares compounds with SMARCA2 activ; MG213 cells, MMTV-luciferase with dexamethasone, luminescence, overnight; MG213 cells expressing E1A, Rb sequestered; DMSO wells 0%, reference activator 100%;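 active = activation above its plate's cutoff, the mean activation of tested wells plus 3 SD, cut at about 7.9% in these data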
VP16 Luc act: activates GAL4-VP16 luciferase, flagging SMARCA2 activator hits; AID 686939; activation, % at 9.1 µM; hit rate 41% among 3,500; HEK293 GAL4-VP16 pG5luc reporter, luciferase luminescence; scaled: DMSO wells 0%, SAHA wells 100%; shares compounds with SMARCA2 activ;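 active = activation above the solvent-only control well mean plus 3 SD, averaged across control plates, cut at about 5.2% in these data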
* hit, by the source's call; x = no result shown.

SMILES | hcDAF12 agonist | DAX1 inh-1 | DAX1 inh-2 | SMARCA2 activ | hgDAF12 agonist | ssDAF-12 act | SMARCA2 act conf | VP16 Luc act
Cc1nn(C)cc1CNC(=O)C1(C)CC1(Cl)Cl (configuration not stated) | 1.7 | -0.1 | -0.2 | -1.7 | -1.8 | -1.3 | x | x
COc1ccc(Cl)c(Cn2c(NCc3ccccn3)nc3c2c(=O)n(C)c(=O)n3C)c1 | -1.1 | -1.1 | 2.0 | -1.3 | -2.3 | -1.3 | x | x
Cc1[nH]c2ccccc2c1/C=N/NC(=O)c1ccc(N)cc1 | 4.8 | 0.0 | 1.0 | 9.3* | 2.2 | 0.1 | 2.6 | -0.2
Cc1ccc(NC(=O)C(C)OC(=O)Cc2c[nH]c3ccccc23)cc1 (configuration not stated) | 2.2 | -1.3 | -1.2 | -2.6 | 3.7 | 0.2 | x | x
O=C(Nc1cc2nn(-c3ccccc3)nc2cc1Cl)c1ccco1 | 3.2 | -0.3 | 1.9 | 8.8* | 2.8 | 0.2 | 21.0* | 11.0*
O=C(Nc1cccc(F)c1)/C(=C\c1ccco1)NC(=O)c1ccco1 | 0.5 | 0.2 | -0.2 | 0.1 | 6.3 | 0.2 | x | x
Cc1nn(CC(=O)NCCCN2CCN(Cc3ccccc3)CC2)c(=O)c2cc(-c3ccccc3)nn12 | -1.0 | -0.1 | -0.4 | 8.5* | 1.3 | -1.4 | -0.6 | 1.6
CCC(C)[C@H](NC(=O)N1CC(=O)Nc2ccccc21)C(=O)N[C@@H](C(=O)O)c1ccccc1 (some centres not stated) | -0.3 | 0.0 | -0.2 | -0.9 | 0.9 | -1.1 | x | x
COc1cc(C(=O)NCC(=O)NCCCSc2ccccc2)cc(OC)c1OC | -2.1 | -1.6 | -0.7 | 8.0* | -1.6 | -1.4 | 0.1 | -0.3
Cn1ccc(C(=O)N/N=C/c2ccccc2[N+](=O)[O-])n1 | 2.0 | 0.3 | 1.6 | 8.2* | 3.3 | -0.7 | 7.7 | 5.0
Oc1ccc2ccccc2c1/C=N/Nc1nnc(-c2ncc[nH]2)c2ccccc12 | 0.2 | -0.4 | -1.6 | -2.1 | -3.4 | -0.8 | x | x
CC(=O)N1N=C(c2ccco2)CC1c1ccc(Br)cc1 (configuration not stated) | -0.6 | 0.4 | -0.9 | -1.0 | 1.3 | -0.3 | x | x
CCOc1cccc(/C=C/c2ccc3cccc(O)c3n2)c1OC | 3.4 | 0.0 | 1.4 | 13.6* | 9.9 | -0.5 | -9.4 | 27.8*
COc1ccc(-c2cc3ccc(O)cc3oc2=O)cc1OC | 5.8* | 0.3 | 0.4 | 8.5* | 3.0 | -0.1 | 5.8 | 2.8
COc1ccccc1-c1nn2c(-c3ccco3)nnc2s1 | 1.9 | 2.9 | 5.9* | 14.6* | 7.9 | -0.1 | 26.3* | 10.4*
O=C(Nc1cccc2ncccc12)c1ccc([N+](=O)[O-])o1 | 0.7 | -1.2 | -0.9 | 15.1* | -1.9 | -0.6 | 8.4* | 1.1
CCN1CCN(Cc2ccc(NC(=O)c3cc(NC(=O)c4cncc(-c5cccs5)c4)cc(OC)c3)cc2C(F)(F)F)CC1 | -2.9 | 1.3 | 1.6 | 11.2* | 3.1 | -1.3 | 5.2 | 1.5
COc1cc(NS(=O)(=O)c2ccc(NC(=O)NC3CCCCC3)cc2)nc(OC)n1 | 2.1 | 2.5 | 0.7 | -4.2 | 2.5 | -1.0 | x | x
COc1cc(/C=C(\C#N)C(=O)Nc2ccccc2)ccc1OCCN1CCOCC1 | 2.7 | 1.2 | 2.4 | 8.5* | 0.5 | -1.1 | 4.8 | 6.0*
C=CCN(C(=O)c1csnn1)C(C(=O)NCc1ccc(F)cc1)c1sccc1C (configuration not stated) | -0.7 | 0.1 | -1.0 | 8.0* | -1.1 | -1.1 | -3.0 | -1.6
COc1ccc(Cc2c(C(C)(C)C)nc3ccc(C)cn23)c(C)c1 | -0.4 | -0.1 | x | -3.6 | -2.5 | -0.6 | x | x
CCCc1n[nH]c2c1/C(=N\OCC)CC(C)(C)C2 | -0.7 | 0.0 | 2.9 | -1.3 | 0.4 | -1.7 | x | x
Cc1cc(/C=N/NC(=O)c2ccsc2)c(C)n1-c1cnccn1 | 2.8 | 0.3 | 0.3 | 8.0* | 8.7 | 0.1 | 4.4 | 3.5
Cc1ccc(N(C(=O)c2csnn2)C(C(=O)NC2CCCCC2)c2cccnc2)cc1 (configuration not stated) | -0.3 | 0.5 | 0.5 | 9.6* | 4.2 | -1.2 | -2.1 | 3.9
C[C@H](O)[C@@H]1C(=O)N2CCc3ccc(-c4ccccc4)cc3[C@@H]2C[C@@H]1N(C)C(=S)Nc1ccc(F)cc1 | -2.3 | 0.3 | 0.1 | -7.5 | -3.1 | -0.8 | x | x
CCN(CC)CCn1c(NCc2nc3ccccc3n2Cc2ccccc2)nc2ccccc21 | -1.8 | -0.6 | 0.3 | 9.0* | -3.7 | -1.9 | 4.1 | 5.5*

Screens from PubChem BioAssay.
